Inconclusive results are not listed. Activity calls are given as the source filed them. Calls come from the whole dose curve; as a rule, active = well fitted curve in the direction sought with a large enough effect; inconclusive = small, poorly fitted or top-dose-only effect, or another doubt; inactive = no such curve, though single readings can be large; an effect the other way counts as inactive or inconclusive.
Columns and labels:
CRL-7250 = normal cell line; assay: Cytotoxic Profiling of Annotated Libraries Using Quantitative High-Throughput Screening (AID 1296008); conditions: Five cell lines viability, CellTiter-Glo ATP luminescence, 48-72 h; max response: hits give low values; note: nearly all actives have a fitted effect of over 60% in size; for max response: % is set by controls: 0 for no effect and ±100 for the full control effect
Summary of the method: (§1)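 Compounds were pin-transferred onto cells and incubated 48 or 72 hr at 37 degree Celsius, 95% humidity. CellTiter-Glo was added, plates sat 10 min at room temperature, then ATP-coupled luminescence was imaged as the viability read-out.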

HEK293 = assay: as above; conditions: Five cell lines viability, CellTiter-Glo ATP luminescence, 48-72 h; max response: hits give low values
Summary of the method: as §1

HaCat [1] = assay: as above; conditions: Five cell lines viability, CellTiter-Glo ATP luminescence, 48-72 h; max response: hits give low values
Summary of the method: as §1

KB-3-1 = assay: as above; conditions: Five cell lines viability, CellTiter-Glo ATP luminescence, 48-72 h; max response: hits give low values
Summary of the method: as §1

NIH3T3 = assay: as above; conditions: Five cell lines viability, CellTiter-Glo ATP luminescence, 48-72 h; max response: hits give low values
Summary of the method: as §1

HACAT [2] = assay: qHTS assay to identify novel small-molecules to repurpose for Merkel cell carcinoma treatment (AID 1296009); conditions: MCC and control cell lines, CellTiter-Glo viability, 72 h; at 44.8 µM (top of the series) unless noted; note: nearly all actives have a fitted effect of over 60% in size
Summary of the method: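 Cells exposed to NPC (8-point) and MIPE (11-point) compound dilutions for 72 hr at 37 degree celsius; viability read by CellTiter-Glo luminescence, normalized to no-cell and DMSO in-plate controls.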

C33A = assay: Primary qHTS to identify gynecologic anti-cancer compounds using libraries of approved drugs and bioactive compounds (AID 1345084); conditions: Gynecologic cancer cell panel viability, ATPlite luminescence, 48 h; series mostly up to 57.5 µM; note: % is set by controls: 0 for no effect and ±100 for the full control effect; nearly all actives have a fitted effect of over 55% in size
Summary of the method: (§2)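 Luminescence from the ATPlite ATP-monitoring reagent indicates viable cell number; lower signal means cytotoxicity. Cells received compound 16 h after seeding and were exposed for 48 h across five concentrations.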

CAOV3 = assay: as above; conditions: Gynecologic cancer cell panel viability, ATPlite luminescence, 48 h; series mostly up to 57.5 µM
Summary of the method: as §2

CASKI = assay: as above; conditions: Gynecologic cancer cell panel viability, ATPlite luminescence, 48 h; series mostly up to 57.5 µM
Summary of the method: as §2

Es-2 = assay: as above; conditions: Gynecologic cancer cell panel viability, ATPlite luminescence, 48 h; series mostly up to 57.5 µM
Summary of the method: as §2

HeLa = assay: as above; conditions: Gynecologic cancer cell panel viability, ATPlite luminescence, 48 h; series mostly up to 57.5 µM
Summary of the method: as §2

Hek293T = assay: as above; conditions: Gynecologic cancer cell panel viability, ATPlite luminescence, 48 h, control line for the selectivity index; series mostly up to 57.5 µM
Summary of the method: as §2

JEG-3 = assay: as above; conditions: Gynecologic cancer cell panel viability, ATPlite luminescence, 48 h; series mostly up to 57.5 µM
Summary of the method: as §2

OV90 = assay: as above; conditions: Gynecologic cancer cell panel viability, ATPlite luminescence, 48 h; series mostly up to 57.5 µM
Summary of the method: as §2

Cc1nc2ccccc2c(-c2ccc3c4c(ccnc24)CCO3)c1[C@H](OC(C)(C)C)C(=O)O
inactive: max response (CRL-7250) -8% | max response (HEK293) 4.74% | outcome (HaCat [1]) | max response (KB-3-1) -6.3% | max response (NIH3T3) -2.71% | outcome (HACAT [2]) | Potency (C33A) | Potency (CAOV3) | outcome (CASKI) | Potency (Es-2) | Potency (HeLa) | Potency (Hek293T) | Potency (JEG-3) | Potency (OV90)

CC(=O)O[C@H]1[C@H](O[C@H]2CC[C@]34C[C@]35CC[C@]3(C)[C@@H]([C@@]6(C)CC[C@@H](C(C)(C)O)O6)[C@@H](O)C[C@@]3(C)[C@@H]5C[C@H](O[C@@H]3O[C@H](CO)[C@@H](O)[C@H](O)[C@H]3O)[C@H]4C2(C)C)OC[C@@H](OC(C)=O)[C@@H]1O
inactive: max response (CRL-7250) -0.709% | max response (HEK293) -4% | outcome (HaCat [1]) | outcome (KB-3-1) | max response (NIH3T3) 1.91% | outcome (HACAT [2]) | Potency (C33A) | Potency (CAOV3) | outcome (CASKI) | Potency (Es-2) | Potency (HeLa) | Potency (Hek293T) | Potency (JEG-3) | Potency (OV90)

CCCCC(=O)N1c2ccccc2NC2=C(C(=O)CCC2)C1c1ccccc1Cl (stereo not drawn)
inactive: outcome (CRL-7250) | max response (HEK293) -3.83% | outcome (HaCat [1]) | max response (KB-3-1) 6.63% | max response (NIH3T3) -4.77% | outcome (HACAT [2]) | Potency (C33A) | Potency (CAOV3) | outcome (CASKI) | Potency (Es-2) | Potency (HeLa) | Potency (Hek293T) | Potency (JEG-3) | Potency (OV90)

COc1cc(C(=O)OC[C@@]2(O)CO[C@@H](O[C@H]3[C@H](Oc4ccc(O)cc4)O[C@H](CO)[C@@H](O)[C@@H]3O)[C@@H]2O)cc(OC)c1O
inactive: outcome (CRL-7250) | max response (HEK293) -3.3% | outcome (HaCat [1]) | max response (KB-3-1) -0.593% | max response (NIH3T3) -1.11% | outcome (HACAT [2]) inactive [at 17.4 µM] | Potency (C33A) | Potency (CAOV3) | outcome (CASKI) | Potency (Es-2) | Potency (HeLa) | Potency (Hek293T) | Potency (JEG-3) | Potency (OV90)

C=C1CC[C@H]2[C@@](C)(CCC(O)[C@@]2(C)CO)[C@@H]1/C=C/C(=C\C(=O)O)C(=O)O (stereo partly drawn)
inactive: max response (CRL-7250) -1.65% | max response (HEK293) -0.745% | outcome (HaCat [1]) | outcome (KB-3-1) | max response (NIH3T3) -1.97% | outcome (HACAT [2]) | Potency (C33A) | Potency (CAOV3) | outcome (CASKI) | Potency (Es-2) | Potency (HeLa) | Potency (Hek293T) | Potency (JEG-3) | Potency (OV90)

CC1(C)CC=C(c2cnc3ccccc3c2)c2cc(C(=O)Nc3ccc(C(=O)O)cc3)ccc21
inactive: outcome (CRL-7250) | max response (HEK293) 2.92% | outcome (HaCat [1]) | outcome (KB-3-1) | max response (NIH3T3) -2.18% | outcome (HACAT [2]) | Potency (C33A) | Potency (CAOV3) | outcome (CASKI) | Potency (Es-2) | Potency (HeLa) | Potency (Hek293T) | Potency (JEG-3) | Potency (OV90)

COc1cc(C)c(C(=O)O[C@@H]2[C@H](O)[C@@H](CO)O[C@H]2n2ccc(=O)[nH]c2=O)c(OC)c1
inactive: outcome (CRL-7250) | max response (HEK293) 3.08% | outcome (HaCat [1]) | outcome (KB-3-1) | max response (NIH3T3) 2.52% | outcome (HACAT [2]) inactive [at 17.4 µM] | Potency (C33A) | Potency (CAOV3) | outcome (CASKI) | Potency (Es-2) | Potency (HeLa) | Potency (Hek293T) | Potency (JEG-3) | Potency (OV90)

Cc1cc(-c2nncc3c(C(C)(C)C)c(OCc4ncnn4C)nn23)no1
inactive: outcome (CRL-7250) | max response (HEK293) -4.36% | outcome (HaCat [1]) | max response (KB-3-1) 6.49% | max response (NIH3T3) 1.34% | outcome (HACAT [2]) | Potency (C33A) | Potency (CAOV3) | outcome (CASKI) | Potency (Es-2) | Potency (HeLa) | Potency (Hek293T) | Potency (JEG-3) | Potency (OV90)

O=C(O[C@H]1[C@H](Oc2ccc(O)cc2CO)O[C@H](CO)[C@@H](O)[C@@H]1O)c1ccccc1
inactive: max response (CRL-7250) -4.77% | max response (HEK293) -1.69% | outcome (HaCat [1]) | outcome (KB-3-1) | max response (NIH3T3) 2.07% | outcome (HACAT [2]) inactive [at 17.4 µM] | Potency (C33A) | Potency (CAOV3) | outcome (CASKI) | Potency (Es-2) | Potency (HeLa) | Potency (Hek293T) | Potency (JEG-3) | Potency (OV90)

O=C(OCC(O)CO[C@@H]1O[C@H](C(=O)O)[C@@H](O)[C@H](O)[C@H]1O)c1ccccc1 (stereo partly drawn)
inactive: max response (CRL-7250) 4.18% | max response (HEK293) -2.05% | outcome (HaCat [1]) | max response (KB-3-1) 0.261% | max response (NIH3T3) 0.296% | outcome (HACAT [2]) | Potency (C33A) | Potency (CAOV3) | outcome (CASKI) | Potency (Es-2) | Potency (HeLa) | Potency (Hek293T) | Potency (JEG-3) | Potency (OV90)

CC(C)c1ccc2c(c1)C(O)CC1C(C)(CO)CCCC21C (stereo not drawn)
inactive: max response (CRL-7250) -14% | max response (HEK293) -7.86% | outcome (HaCat [1]) | max response (KB-3-1) 9.46% | max response (NIH3T3) -1.6% | outcome (HACAT [2]) | Potency (C33A) | Potency (CAOV3) | outcome (CASKI) | Potency (Es-2) | Potency (HeLa) | Potency (Hek293T) | Potency (JEG-3) | Potency (OV90)

COc1cc(CCCO)ccc1O[C@@H]1O[C@H](CO)[C@@H](O)[C@H](O)[C@H]1O
inactive: outcome (CRL-7250) | max response (HEK293) 0.679% | outcome (HaCat [1]) | outcome (KB-3-1) | max response (NIH3T3) -1.2% | outcome (HACAT [2]) | Potency (C33A) | Potency (CAOV3) | outcome (CASKI) | Potency (Es-2) | Potency (HeLa) | Potency (Hek293T) | Potency (JEG-3) | Potency (OV90)

Reference: PubChem BioAssay (NCATS)
